Results reported in PubChem BioAssay AID2058 (Sanford-Burnham Center for Chemical Genomics, 2009).
Out of some 290,000 compounds screened, about 150 (0.052%) were called active.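 Rule for the calls: active = inhibition of at least 50% with at least 30 cells and total cytoplasm GFP at most 10,000,000; inconclusive = under 30 cells or total GFP of 10,000,000 plus; inactive = the rest.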 The list comes from a sample in which actives are over-represented; it also holds similar structures and randomly drawn compounds. Results with a measured potency or affinity are listed apart.

Each compound was assayed against G-protein coupled receptor 35 (Homo sapiens) (UniProt Q9HC97) (assay: inhibition of zaprinast-stimulated GPR35 beta-arrestin translocation – imaging, U2OS, beta-arrestin-GFP, zaprinast agonist, primary screen (AID 2058)). Details: zaprinast antagonism, at 10 µM, active compounds read high.
Sequence of G-protein coupled receptor 35 (Homo sapiens) (Q9HC97 whole entry, looked up): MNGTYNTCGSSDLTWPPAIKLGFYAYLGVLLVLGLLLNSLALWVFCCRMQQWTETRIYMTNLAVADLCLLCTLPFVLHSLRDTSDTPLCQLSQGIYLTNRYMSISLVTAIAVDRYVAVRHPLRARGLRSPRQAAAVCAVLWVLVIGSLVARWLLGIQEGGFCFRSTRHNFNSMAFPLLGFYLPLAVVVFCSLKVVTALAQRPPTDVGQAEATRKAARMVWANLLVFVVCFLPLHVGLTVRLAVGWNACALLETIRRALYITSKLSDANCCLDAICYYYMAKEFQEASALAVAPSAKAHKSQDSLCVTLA
In the case of `CCOC(=O)c1c(-c2ccc(C)cc2)csc1NC(=O)/C(C#N)=C/c1ccc(O)c(OC)c1`, the inhibition is reported as 2.7% (inactive). For `O=C(CSc1nc(O)c(C2CCCCC2)c(=O)[nH]1)Nc1ccccc1Cl`, the inhibition was -1.9% (inactive). With `CCN1CC=C2C(C#N)=C(N)C(C#N)(C#N)[C@H](c3cccc(OC)c3OC)[C@H]2C1` the inhibition was 100% (active). For `C/C=C(\C)C(=O)NCCN1C2=NC[C@@H](Cc3ccccc3)N2C[C@H]1Cc1ccc(O)cc1`, the inhibition was 1% (inactive). With `O=C(NN1CCOCC1)c1ccccc1Br` the inhibition was 2.6% (inactive). For `CCCN1C=CC(=CC=C(C#N)C#N)C=C1`, the inhibition was 59.2% (active). For `O=C(COc1ccc(Cl)cc1Cl)NCCSc1ccc(Cl)cc1`, the inhibition was -14.2% (inactive). In the case of `CCCCOC(=O)c1ccc(NC(=O)c2ccccc2OC)cc1`, the inhibition is reported as 12.9% (inactive). For `CCOc1ccc(CNc2ccc3c(c2)nc(C)n3C)cc1`, the inhibition was 4.9% (inactive). In the case of `Fc1cccc(Cl)c1CSc1ccc(-c2cccnc2)nn1`, the inhibition is reported as 5.4% (inactive). In the case of `CC(NC(=O)NC1CCCCC1)c1ccccc1` (stereo not given), the inhibition is reported as 5.6% (inactive). With `N#Cc1c(C(F)(F)F)cc(=O)[nH]c1SCC(=O)O` the inhibition was -12% (inactive). In the case of `C[n+]1ccc(/C=C/c2c[nH]c3ccc(F)cc23)cc1`, the inhibition is reported as -4.5% (inactive). `Cc1csc2c(N3CCC(C(=O)O)CC3)ncnc12` was tested, and the inhibition was -2.1% (inactive). `O=C(Nc1nc(-c2cccc([N+](=O)[O-])c2)cs1)C(c1ccccc1)c1ccccc1` was tested, and the inhibition was 0.8% (inactive). `Cc1ccc(CNC(=O)CSc2nc3ccsc3c(=O)n2Cc2ccc(C(=O)O)cc2)cc1` was tested, and the inhibition was -4.6% (inactive). `CCOc1ccc(C2C(C(=O)c3ccc(C)o3)=C(O)C(=O)N2c2nc(C)c(C(=O)OC)s2)cc1` (stereo not given) was tested, and the inhibition was 5.8% (inactive). `O=C(CCN1C(=O)/C(=C\c2ccccc2)SC1=S)Nc1ccc(C(=O)O)cc1` was tested, and the inhibition was 27.2% (inactive). With `CCC(C(=O)O)n1nc(-c2ccccc2)c2cc(Cl)ccc21` (stereo not given) the inhibition was -3.2% (inactive). With `CCOc1ccc(NC(=S)N(CCN2CCOCC2)Cc2cc3cc4c(cc3[nH]c2=O)OCCO4)cc1` the inhibition was 6.4% (inactive). In the case of `CCOc1ccc(/C=N/NC(=O)Cc2csc(Nc3cccc(C(F)(F)F)c3)n2)c(OCC)c1`, the inhibition is reported as -0.3% (inactive). For `C=CCN1C(=O)/C(=C/C=C2/N(CC)c3ccc(S(=O)(=O)N(C)C)cc3N2CC)SC1=S`, the inhibition was 9.4% (inactive). In the case of `N#C/C(=C/c1ccc(N2CCCCC2)o1)c1cccc(F)c1`, the inhibition is reported as 55.7% (active). With `Cn1ccc(=Nc2ccc(NC(=O)c3ccc(N=c4ccn(C)c5ccc([N+](=O)[O-])cc45)cc3)cc2)cc1` the inhibition was 53.5% (active). In the case of `Nc1c(S(=O)(=O)c2cccs2)c2nc3ccccc3nc2n1CC1CCCO1` (stereo not given), the inhibition is reported as 4.2% (inactive). For `CC(/C=C1\SC(=S)N(CCCC(=O)Nc2ccc(C(=O)O)cc2)C1=O)=C\c1ccccc1`, the inhibition was 114% (active). For `COc1ccc(C(=O)NNS(=O)(=O)c2ccccc2)cc1`, the inhibition was -5.9% (inactive). With `CC(=O)c1ccc(NC(=O)CCCN2C(=O)/C(=C/C(C)=C/c3ccccc3)SC2=S)cc1` the inhibition was 19.4% (inactive). For `O=C(CN1C(=O)S/C(=C\c2ccc(C(=O)O)cc2)C1=O)Nc1ccccc1`, the inhibition was -1.7% (inactive). For `O=S(=O)(NN1CCOCC1)c1cc(Cl)cc(Cl)c1O`, the inhibition was -8.3% (inactive). `COc1ccc(/C=N/n2cnc3c([nH]c4ccc(C)cc43)c2=O)cc1CN1CCCC1` was tested, and the inhibition was 1.2% (inactive). In the case of `COc1cc(/C=C2\C(=N)N3N=C(S(C)(=O)=O)SC3=NC2=O)cc(OC)c1OCCOc1ccccc1C`, the inhibition is reported as 3.6% (inactive). In the case of `CN(C)c1ccc(/C=C/C(=O)c2cc(Cl)ccc2O)cc1`, the inhibition is reported as 57.6% (active). In the case of `COc1cccc(/C=c2\s/c(=C/C(=O)c3ccc(C)cc3)[nH]c2=O)c1OC`, the inhibition is reported as -9.9% (inactive). `CCC(=O)Nc1nnc(SCC(=O)NCCc2ccc(OC)c(OC)c2)s1` was tested, and the inhibition was -2.7% (inactive). With `Cc1ccccc1Nc1nnc(SCC(=O)NCc2cccs2)s1` the inhibition was 0% (inactive). For `COC(=O)c1sc(N2C(=O)C(O)=C(C(=O)c3ccc(C)o3)C2c2ccc(F)cc2)nc1C` (stereo not given), the inhibition was 100% (active). `CCN(C(=O)Cc1c(C(=O)O)n(C)c2ccccc12)c1cccc(C)c1` was tested, and the inhibition was 6.8% (inactive). In the case of `CC(C)(C)c1ccc(/C=C2\CCn3c2nc2cc(C(=O)O)ccc2c3=O)cc1`, the inhibition is reported as 17.9% (inactive). In the case of `Cn1c(=O)cc(OCC(=O)NCCc2ccc(Cl)cc2)c2ccccc21`, the inhibition is reported as 13.1% (inactive). With `C=CCCCCCCCCc1nc(SCC(C)=O)n[nH]1` the inhibition was 18.4% (inactive). In the case of `CC(=O)c1cc2c(cc1N/C(=N/S(=O)(=O)c1ccccc1)c1ccc(Cl)cc1)OCO2`, the inhibition is reported as 13.2% (inactive). With `Cc1ccsc1-c1nc(C(N)=O)c2[nH]c(=O)n(-c3ccc(Cl)cc3)c2n1` the inhibition was -1.2% (inactive). For `N#CC1=C(N)C(C#N)(C#N)C(c2ccncc2)C2CN(C(=O)OCc3ccccc3)CC=C12` (stereo not given), the inhibition was -3% (inactive). For `CC(=O)N1CC=C2C(C#N)=C(N)C(C#N)(C#N)[C@H](c3ccoc3)[C@H]2C1`, the inhibition was 2.7% (inactive). `CCN(C(=O)C(C)OC(=O)C1C(C(=O)OC)=C(C)NC(C)=C1C(=O)OC)c1ccccc1` (stereo not given) was tested, and the inhibition was -20.3% (inactive). In the case of `CC1=CC(=O)c2ccccc2C1=O`, the inhibition is reported as 10.8% (inactive). `Cc1ccc(-c2nnc(N3CC(C)OC(C)C3)c3ccccc23)cc1` (stereo not given) was tested, and the inhibition was 13.6% (inactive). In the case of `COc1ccc(/C=C2\SC(=S)N(CCC(=O)Nc3cccc(C(=O)O)c3)C2=O)cc1`, the inhibition is reported as 2.8% (inactive). For `CCCN1CC=C2C(C#N)=C(N)C(C#N)(C#N)C(c3cccc(OC)c3OC)C2C1` (stereo not given), the inhibition was 101% (active). For `CCN1CCN(C(=O)c2ccccc2NC(=O)c2ccc(Cl)cc2)CC1`, the inhibition was 1% (inactive). `CC(C)NC(=O)/C(C#N)=C\c1ccc(N(C)C)o1` was tested, and the inhibition was 50% (active). In the case of `O=c1[nH]cnc2sc3c(c12)CN(Cc1ccccc1)CC3`, the inhibition is reported as -2.4% (inactive). With `Cc1ccc(-c2nc3ncccc3n2O)cc1` the inhibition was 2.4% (inactive). For `CCOC(=O)CC1C(=O)NCCN1c1nc2c(C)cccn2c(=O)c1/C=C1\SC(=S)N(CC(C)C)C1=O` (stereo not given), the inhibition was 58.9% (active). In the case of `COc1ccc(C(=O)/C=C/C(=O)N(CC(=O)NC2CCCCC2)Cc2ccccc2)c(O)c1`, the inhibition is reported as -0.1% (inactive). In the case of `CC(C)(C)OC(=O)N1CC=C2C(C#N)=C(N)C(C#N)(C#N)[C@H](c3cccnc3)[C@H]2C1`, the inhibition is reported as 3.8% (inactive). With `COc1cc(/C=N/O)ccc1OCc1ccccc1Cl` the inhibition was -5.4% (inactive). In the case of `N#CC1=C(N)C(C#N)(C#N)C(c2cccnc2)C2CN(C(=O)OCc3ccccc3)CC=C12` (stereo not given), the inhibition is reported as 8.1% (inactive). In the case of `CSc1nc2ccccc2cc1/C=C(\C#N)c1ccccc1`, the inhibition is reported as 3.1% (inactive). In the case of `CC(=O)c1ccc(N2CCN(c3ncc(C(F)(F)F)cc3Cl)CC2)cc1`, the inhibition is reported as -3.2% (inactive). With `CCC1C2CN(C(C)=O)CC=C2C(C#N)=C(N)C1(C#N)C#N` (stereo not given) the inhibition was -14.1% (inactive). With `COC(=O)c1cc(NC(=O)c2ccccc2)c(=O)oc1C` the inhibition was -9.4% (inactive). `CCCCOc1ccc(C2C3CN(C(=O)OCC)CC=C3C(C#N)=C(N)C2(C#N)C#N)cc1OC` (stereo not given) was tested, and the inhibition was -1.9% (inactive). For `CC(=O)Nc1ccc(S(=O)(=O)NCC2CCC(C(=O)NC(C)c3ccccc3)CC2)cc1` (stereo not given), the inhibition was -1.8% (inactive). `O=c1cc(CSCc2ccc(Cl)cc2)[nH]c(=O)[nH]1` was tested, and the inhibition was 2.3% (inactive). `O=C(Nc1ccc(Cl)cn1)c1ccc(Oc2ccccc2)cc1` was tested, and the inhibition was 0.8% (inactive). In the case of `COC(=O)c1cc(NC(=O)c2cccc(Cl)c2)c(=O)oc1/C=C/Nc1cc(C)cc(C)c1`, the inhibition is reported as 93.3% (active). `CC[n+]1ccccc1/C=C/c1ccc(N(C)C)cc1` was tested, and the inhibition was -10.4% (inactive). For `Cc1ccc(C(=O)O)cc1NC(=O)C1=CSCCO1`, the inhibition was -0.5% (inactive). In the case of `COc1ccc(NC(=O)/C(Cl)=C(/Cl)S(=O)Cc2ccccc2Cl)cn1` (stereo not given), the inhibition is reported as 115% (active). For `Cc1ccc(OCCC(=O)NCCc2ccc(S(N)(=O)=O)cc2)cc1`, the inhibition was 21.9% (inactive). `COc1ccc2nc(C)cc(NCc3cccc(C(F)(F)F)c3)c2c1` was tested, and the inhibition was -5.8% (inactive). For `COc1ccccc1N1CCN(CCCn2c(=S)[nH]c3ccccc3c2=O)CC1`, the inhibition was -1.1% (inactive). With `COc1ccccc1N=Nc1ccc(N)c(C)c1` the inhibition was 5.6% (inactive). `CCOC(=O)/C=C(C)\C=C\c1c[nH]c2ccccc12` was tested, and the inhibition was -3.8% (inactive). With `Nc1nc2ccc([N+](=O)[O-])cc2[nH]1` the inhibition was 20.4% (inactive). With `CCOc1ccc(/C=C2/SC(=O)NC2=S)cc1` the inhibition was 5.9% (inactive). For `CCN(CC(=O)NC1CCS(=O)(=O)C1)c1nc(-c2ccccc2)nc2ccccc12` (stereo not given), the inhibition was 1.8% (inactive). With `COc1ccc(/C=C2/S/C(=N/N=C3\CC4CCC3(C)C4(C)C)NC2=O)cc1` (stereo not given) the inhibition was 1.4% (inactive). In the case of `NC1=NC(=O)C2(COC(c3cccnc3)OC2)S1` (stereo not given), the inhibition is reported as -12.6% (inactive). In the case of `O=C(NCc1ccc2c(c1)OCO2)C1CC(=O)N(CCc2ccc(Cl)cc2)C1` (stereo not given), the inhibition is reported as -11.7% (inactive). With `CCCC1C2CN(C(C)C)CC=C2C(C#N)=C(N)C1(C#N)C#N` (stereo not given) the inhibition was 112% (active). With `Cc1ccc(S(=O)(=O)N(C)c2ccc(C(=O)NCCc3ccccc3)cc2)cc1` the inhibition was 3.9% (inactive). In the case of `CC(=O)N(Cc1cc2c(C)cc(C)cc2[nH]c1=O)C1CCCCC1`, the inhibition is reported as 1.4% (inactive). In the case of `COc1ccc(COc2ccccc2C(=O)Nc2ccccn2)cc1[N+](=O)[O-]`, the inhibition is reported as 15.8% (inactive). With `Cc1cc(C)c(S(=O)(=O)N2CCCOC2CNC(=O)C(=O)NCc2cccs2)c(C)c1` (stereo not given) the inhibition was -5.9% (inactive). For `CCc1nnc(NS(=O)(=O)c2ccc(NC(=S)NC(=O)/C=C/c3ccc(F)cc3)cc2)s1`, the inhibition was 11.3% (inactive). For `O=C(CCc1nnc2n(Cc3ccc(F)cc3)c(=O)c3ccccc3n12)NCCCN1CCOCC1`, the inhibition was -5.8% (inactive). In the case of `CCCC1C2CN(C(C)=O)CC=C2C(C#N)=C(N)C1(C#N)C#N` (stereo not given), the inhibition is reported as 8.7% (inactive).
